Test results published in PMC7819943, “Rice protein-binding microarrays: a tool to detect cis-acting elements near promoter regions in rice”.
Over roughly 35,000 sequences, “fluorescence intensity (a.u.)” has its median near 10,000; the highest 2% begin near 52,000. The list comes from a sample in which the highest values are over-represented; it also holds similar and randomly drawn sequences.

molecular target: T1, OsWOX13 (Oryza sativa, UniProt Q5QMM3 1-267); experiment: protein-binding microarray (RPBM); PBS, 2% BSA, 51.3 ng/ul salmon testes DNA, 50 uM zinc acetate, 200 nM TF, 25 C, 1 h; high values mean tight binding; conditions: protein: recombinant; tags: N-terminal polyhistidine and DsRed monomer fusion (pET32a); label: CyDye5-dUTP incorporated in the synthesized complementary strand; 3' TTTTT single-stranded linker to array surface; dsDNA, one strand shown
T1 sequence: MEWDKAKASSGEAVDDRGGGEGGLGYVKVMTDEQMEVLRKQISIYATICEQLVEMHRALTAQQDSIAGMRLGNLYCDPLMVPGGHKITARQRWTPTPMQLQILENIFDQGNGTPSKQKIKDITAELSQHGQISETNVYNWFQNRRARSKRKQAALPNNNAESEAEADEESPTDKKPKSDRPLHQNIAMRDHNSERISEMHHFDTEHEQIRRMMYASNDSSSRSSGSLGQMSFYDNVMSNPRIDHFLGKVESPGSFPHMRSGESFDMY
In short: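 A custom Agilent array was converted to double-stranded form by primer extension with Cy5-dUTP and blocked with 2% BSA. Protein at 200 nM in PBS with 2% BSA, salmon testes DNA and 50 µM zinc acetate was applied for 1 h at 25 °C, followed by washing. The proteins were polyhistidine–DsRed N-terminal fusions of transcription factors, expressed in E. coli BL21-CodonPlus and Ni–NTA-purified. The binding signal is per-feature fluorescence intensity (arbitrary units) from an Axon 4000B scanner.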

Row | Sequence | binding signal
1 | ATTGCTGATTGAGCATGTAGACATTGCTAGTGGTAGTACGCGGAGTCACCTAGTGCAG | 58000 fluorescence intensity (a.u.)
2 | AAGTCTAATTAATCCATCATTAGCAAATGTTTATTGTAGCCGGAGTCACCTAGTGCAG | 26700 fluorescence intensity (a.u.)
3 | GAAGTTTAATTATCATAAGATTGTGATGGTTATGTATGGTCGGAGTCACCTAGTGCAG | 31700 fluorescence intensity (a.u.)
4 | ATTTAAATTTCCATCCTTAAATTTGAAGGTGATTTTGAGGCGGAGTCACCTAGTGCAG | 21500 fluorescence intensity (a.u.)
5 | GAAGATGATGATGATTTAGCATGCAAATGAGCAGTTGACACGGAGTCACCTAGTGCAG | 13800 fluorescence intensity (a.u.)
6 | TTGTAAATTACCTGCAAGGAAGAATTAACCAAGATGTCTTCGGAGTCACCTAGTGCAG | 5040 fluorescence intensity (a.u.)
7 | CCATTGATTATAATTAAAGACTGTTAGGCAATTGACACAACGGAGTCACCTAGTGCAG | 54000 fluorescence intensity (a.u.)
8 | ACTTGATTTCTCTGTTGGAAGATGGGTATATTTCGAGACCCGGAGTCACCTAGTGCAG | 17200 fluorescence intensity (a.u.)
9 | TCCATTAACATTTGCCATTATCGTACTGACTTTCGTACGACGGAGTCACCTAGTGCAG | 3710 fluorescence intensity (a.u.)
10 | TTGACAGTTAATCCTAGGTCTATCTATCGCACTGAGTTTGCGGAGTCACCTAGTGCAG | 12400 fluorescence intensity (a.u.)
11 | CTTGTCAATCTACAGAGAGTCCACGAGTTAGTAGTATGTGCGGAGTCACCTAGTGCAG | 8690 fluorescence intensity (a.u.)
12 | GTTTGTTTAGATTGGTACCATTTAAAATCATATTATTTTGCGGAGTCACCTAGTGCAG | 20600 fluorescence intensity (a.u.)
13 | CACATTGACCAAAATTTAATGTTTGTTTCCTACTAGTGTGCGGAGTCACCTAGTGCAG | 4440 fluorescence intensity (a.u.)
14 | TTTTGCAATGTGATTTGCTGGTTTGGATAGTGGAGAAGTTCGGAGTCACCTAGTGCAG | 3300 fluorescence intensity (a.u.)
15 | TTTATTGATTGAGAGGAACTATCTACCTCTGTAATGACATCGGAGTCACCTAGTGCAG | 46600 fluorescence intensity (a.u.)
16 | GTAATTGATTTTCTGGCGCGATTAAGAGCTTGGTATATAGCGGAGTCACCTAGTGCAG | 59200 fluorescence intensity (a.u.)
17 | CTTAAACAAATGATAGTACGATCCCATCTGATTGGGTGTTCGGAGTCACCTAGTGCAG | 7540 fluorescence intensity (a.u.)
18 | TGCTAGAATGATTTACGTTATGAAACTGAGGGAGTACATCCGGAGTCACCTAGTGCAG | 5380 fluorescence intensity (a.u.)
19 | GCAATCTTTCATTATCATAATTGGTCGTAGCTTTAATTACCGGAGTCACCTAGTGCAG | 8430 fluorescence intensity (a.u.)

Row | Sequence | binding signal
20 | GAGCAAAACAATAATTAAATATATTTTGATAATAAATTTGCGGAGTCACCTAGTGCAG | 3560 fluorescence intensity (a.u.)
21 | AACTAATTGTTTCTTCAGACTTCTTCAGAGCATTCTCCAGCGGAGTCACCTAGTGCAG | 36800 fluorescence intensity (a.u.)
22 | CAGACTGACAAGTGACAAGCAGAGGGCATCTCAGTACGCGCGGAGTCACCTAGTGCAG | 3390 fluorescence intensity (a.u.)
23 | TGCATGAATTGATCAACAAGACAAAAGTTACAAAACATGTCGGAGTCACCTAGTGCAG | 4160 fluorescence intensity (a.u.)
24 | GATAATGATATGACCATGGTGATTTCGTCAATCTCAATACCGGAGTCACCTAGTGCAG | 12100 fluorescence intensity (a.u.)
25 | TTTAAGATCATGATTAACATGACATTGAAGCATTACCACGCGGAGTCACCTAGTGCAG | 5610 fluorescence intensity (a.u.)
26 | TATTACATCGATCATATTGATTGTCGATTAGTACACCTTACGGAGTCACCTAGTGCAG | 5790 fluorescence intensity (a.u.)
27 | ACTTGACAGGAATTGCAGAAAGGCCCCTCGCCAAAACTCACGGAGTCACCTAGTGCAG | 30900 fluorescence intensity (a.u.)
28 | TTTCAAGAGATTAATTAATTTTCTCAACTTTGCAAGGGCACGGAGTCACCTAGTGCAG | 16000 fluorescence intensity (a.u.)
29 | CTAATTGAATAATCAAAATTTTAATCTTTGGTCGATAATGCGGAGTCACCTAGTGCAG | 63700 fluorescence intensity (a.u.)
30 | TTAAATTGTTAATACCTCTGTATATCATCCGATCTACGTACGGAGTCACCTAGTGCAG | 19600 fluorescence intensity (a.u.)
31 | GTGATTGATATCGATTCTGATTGATGCCTTTGCCTGGTACCGGAGTCACCTAGTGCAG | 57000 fluorescence intensity (a.u.)
32 | ACGAATCTATTGAGCCTAATTAATTCATAATTAGTCTATGCGGAGTCACCTAGTGCAG | 14600 fluorescence intensity (a.u.)
33 | AGCTGATCTATCCAAATTGGTGAAACTAATTGTAAATTCTCGGAGTCACCTAGTGCAG | 11000 fluorescence intensity (a.u.)
34 | CTCTACAGTAAATCAAACAGTAATCACACTCCAAACAAAACGGAGTCACCTAGTGCAG | 5420 fluorescence intensity (a.u.)
35 | GGATTAATAGATAGTCTGACTTTTCTGATAACTATTTAAGCGGAGTCACCTAGTGCAG | 28400 fluorescence intensity (a.u.)
36 | TTGGTGATATTGATGGAGCATGTTTTATTTGATAGAATAGCGGAGTCACCTAGTGCAG | 3390 fluorescence intensity (a.u.)
37 | AATCCTCTTAATTATTATTAGCGGTTCGTCCTATGATCTTCGGAGTCACCTAGTGCAG | 7080 fluorescence intensity (a.u.)
38 | CTCAATAATTAAGTTCTTGATTAACATTGATATTACTTTCCGGAGTCACCTAGTGCAG | 24600 fluorescence intensity (a.u.)

Row | Sequence | binding signal
39 | CATTTGATTTTCGGTCTGATTTTGTTATTTCACTGGCAATCGGAGTCACCTAGTGCAG | 24300 fluorescence intensity (a.u.)
40 | TTCCGGACGTGTGATTGCGATGAGACGTGTTGCAATATCCCGGAGTCACCTAGTGCAG | 7260 fluorescence intensity (a.u.)
41 | AGTTAACATGATTTATGATAATTTTAATGTAAATGGTATACGGAGTCACCTAGTGCAG | 16700 fluorescence intensity (a.u.)
42 | AAGCTGAAATTTGTTAGAGTAATAGTTGACACCATTACCACGGAGTCACCTAGTGCAG | 3160 fluorescence intensity (a.u.)
43 | GTGATTGATTCGATTGATTGCCGCATCCACAGTTCTTTTCCGGAGTCACCTAGTGCAG | 54700 fluorescence intensity (a.u.)
44 | TTTAATTAATCACGCGCTAATAGACTGCTCCGTTTTCCGTCGGAGTCACCTAGTGCAG | 55800 fluorescence intensity (a.u.)
45 | ACAATTGAAGATAAATGACAAACCAATAAACCATTTGTTTCGGAGTCACCTAGTGCAG | 5080 fluorescence intensity (a.u.)
46 | GAAATAATTAATTAATTTAATTAATTGATTGACACAAGTACGGAGTCACCTAGTGCAG | 65000 fluorescence intensity (a.u.)
47 | AAATTAATTAATACAATATATTCCTGCATGCCCTGTATAACGGAGTCACCTAGTGCAG | 23800 fluorescence intensity (a.u.)
48 | ACCATTAATAGATTGAGAGCGAATGAATTGGTGCCACGTGCGGAGTCACCTAGTGCAG | 55000 fluorescence intensity (a.u.)
49 | TGCTTTATTATTTGATTGATTGATCACTTGTTGGATGGGACGGAGTCACCTAGTGCAG | 64200 fluorescence intensity (a.u.)
50 | TAAATATATTGTCAAATTATATTTAATGTTTTATTTGATACGGAGTCACCTAGTGCAG | 3180 fluorescence intensity (a.u.)
51 | AACCGAAAATTATTATTTTAATCGGCGTGGTGTCCACTGGCGGAGTCACCTAGTGCAG | 4880 fluorescence intensity (a.u.)
52 | TCTGATTATTAATTATCACTTTATCAGTCTCCAACGTTTACGGAGTCACCTAGTGCAG | 40900 fluorescence intensity (a.u.)
53 | CATCATGATTTGATGATGGATTAATTATGCTTAATAAATTCGGAGTCACCTAGTGCAG | 55300 fluorescence intensity (a.u.)
54 | CCAAACAGATTGAACTCGACGATTGGACGAATACGGCGATCGGAGTCACCTAGTGCAG | 58900 fluorescence intensity (a.u.)
55 | ATCTAGAATTAGATGTGACATATCGTAGTACTATGAACCTCGGAGTCACCTAGTGCAG | 4830 fluorescence intensity (a.u.)
56 | GTTTATAATAATTAAAACTTAATTAATCACATGTTATTACCGGAGTCACCTAGTGCAG | 22900 fluorescence intensity (a.u.)
